Experimental data from PubChem BioAssay (NCI).
The panel holds about 83,000 compounds, 20% with a hit somewhere; the sample as a whole holds those more often.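 Plates (96-well) were seeded with cells, treated with compound at one concentration, and incubated for 48 hours before percent growth was determined.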 Values without a mark were called inactive. Activity calls are given as the source filed them. The calls were made as follows: active = growth percent below 10; inactive = the rest.

Experiments:
Experiment in all cases: NCI-60 one-dose screen, 48 h (100 = growth as untreated, 0 = no growth, -100 = all killed)
NCI-H23 lung = conditions: 10 µM unless noted
NCI-H226 lung = conditions: 10 µM unless noted
NCI-H322M lung = conditions: 10 µM unless noted
HOP-62 NSCLC = conditions: 10 µM unless noted
NCI-H460 lung = conditions: 10 µM unless noted
HOP-92 NSCLC = conditions: 10 µM unless noted
NCI-H522 lung = conditions: 10 µM unless noted
A549/ATCC NSCLC = conditions: 10 µM unless noted
786-0 renal = conditions: 10 µM unless noted
COLO 205 colon = conditions: 10 µM unless noted
DU-145 prostate = conditions: 10 µM unless noted
K-562 leukemia = conditions: 10 µM unless noted
MALME-3M melanoma = conditions: 10 µM unless noted
MDA-MB-231 breast = conditions: 10 µM unless noted
RXF 393 renal = conditions: 10 µM unless noted
SF-268 CNS = conditions: 10 µM unless noted
SF-295 CNS = conditions: 10 µM unless noted
SF-539 CNS = conditions: 10 µM unless noted
UACC-257 melanoma = conditions: 10 µM
M14 melanoma = conditions: 10 µM unless noted

| Compound | growth (NCI-H23 lung) | growth (NCI-H226 lung) | growth (NCI-H322M lung) [%] | growth (HOP-62 NSCLC) [%] | growth (NCI-H460 lung) | growth (HOP-92 NSCLC) | growth (NCI-H522 lung) | growth (A549/ATCC NSCLC) [%] | growth (786-0 renal) | growth (COLO 205 colon) | growth (DU-145 prostate) [%] | growth (K-562 leukemia) | growth (MALME-3M melanoma) [%] | growth (MDA-MB-231 breast) | growth (RXF 393 renal) | growth (SF-268 CNS) [%] | growth (SF-295 CNS) | growth (SF-539 CNS) | growth (UACC-257 melanoma) | growth (M14 melanoma) |
| --- | --- | --- | --- | --- | --- | --- | --- | --- | --- | --- | --- | --- | --- | --- | --- | --- | --- | --- | --- | --- |
| Nc1c(C(=O)c2ccccc2)sc2nc(-c3cnccn3)cc(-c3cccs3)c12 | 104% | 95.8% | 100 | 97.6 | 103% | 106% | 96.8% | 102 | 106% | 108% | 106 | 99.4% | 104 | 92.7% | 108% | 97.8 | 105% | 95.2% | 103% | 97.4% |
| Oc1ccc(CSc2nnc(-c3ccccc3)o2)c2cccnc12 | 27.8% | 51.2% | 25.7 | 13.8 | 2.23% (active) | -3.86% (active) | 22.6% | 17.6 | 24.5% | 98.9% | 30 | 10.4% | 36.1 | 47% | 24.5% | 21.8 | 2.18% (active) | 13.2% | 6.39% (active) | 15.5% |
| C/C(=C(/C)C1CC1CCN(C(=O)c1ccc([N+](=O)[O-])cc1)S(=O)(=O)c1ccc(C)cc1)C1CCCCC1 (centres undefined) | 87.2% | 90.8% | 100 | 109 | 98.6% | -49% (active) | 83.8% | 97.8 | 96.2% | 112% | 96.6 | 74.7% | 98.3 | 97.3% | 105% | 96.5 | 104% | 100% | 96.9% | 97.7% |
| COc1ccc(Cn2cc3c(c2-c2cc(OC)c(OC)c(OC)c2)CCCc2cnoc2-3)cc1N | 47.1% | 66.9% | 46.3 | 51.1 | 11.5% | 65.3% | 12.5% | 43 | 38.1% | 12.7% | 17.2 | 20.3% | 54.9 | 35.2% | -5.39% (active) | 58 | 0% (active) | 1.95% (active) | 90.3% | 0.685% (active) |
| Cn1cc(-c2nnc(N)nc2-c2cn(C)c3ccc(F)cc23)c2cc(F)ccc21 | 101% | 97.4% | 101 | 90.7 | 102% | 116% | 73.2% | 77.2 | 86.1% | 107% | 95.6 | 101% | 107 | 94.6% | 104% | 78.5 | 113% | 96.4% | 101% | 101% |
| O=C1c2c(c3c4cccnc4[nH]c3c3ccc4ccccc4c23)C(=O)N1CCN1CCNCC1 | 81.6% | 89.4% | 88 | 63.6 | 32.6% | 85.3% | 81.8% | 44 | 52.7% | 81.9% | 74.8 | -35.5% (active) | 92.3 | 89.9% | 75.5% | 78.3 | 84.2% | 73.8% | 106% | 64.4% |
| O=C(/C=C/Nc1ccc(S(=O)(=O)O)cc1)c1ccc(F)cc1 | 95.9% | 98.5% | 102 | 117 | 101% | 96.2% | 98.5% | 101 | 106% | 101% | 103 | 106% | 105 | 106% | 99.9% | 102 | 98.7% | 94% | 101% | 96% |
| Nc1nc(-c2cccc([N+](=O)[O-])c2)c(N=Nc2ccccc2Cl)s1 | 60.8% | 70.4% | 86.3 | 56.1 | 41% | 31.8% | 60.1% | 51.8 | 52.6% | 93.1% | 52.6 | 52.5% | 111 | 54.1% | -13.6% (active) | 68.4 | 70.8% | 17.8% | 104% | 77.7% |
| COc1cc2oc(-c3cccc(NC(=O)c4cc(NC(=O)[C@H](C)N)ccc4Cl)c3)cc(=O)c2c(OC)c1OC | 91.5% | 86% | 104 | 105 | 99.8% | 17.2% | 94.9% | 96.3 | 91.7% | 101% | 95.2 | 78.8% | 111 | 82.4% | 84.8% | 92.2 | 92.3% | 91.1% | 129% | 115% |
| O=C(NNc1nc2cc(F)cc(F)c2n2cccc12)c1ncccn1 | 11.2% | -2.14% (active) | 25.5 | 19.7 | 6% (active) | 61.2% | -2.87% (active) | 18.7 | 0.547% (active) | 16.9% | 20.6 | 17.8% | 25.9 | 34.9% | 33% | 13.6 | 12.6% | -0.152% (active) | 12.9% | -18.1% (active) |
| NC(=O)N1N=C(c2cc3ccccc3oc2=O)CC1c1cn(-c2ccccc2)nc1-c1ccc(Cl)cc1 (centres undefined) | 41.8% | 50.4% | 52 | 43.1 | 22.2% | 42.6% | 45.2% | 29.6 | 39.3% | 28.8% | 56.6 | 27.4% | 69.6 | 54.3% | 88.2% | 54.5 | 19.6% | 42.8% | 59.5% | 43.9% |
| COc1cc2cc(Oc3ccc(NC(=O)Nc4cc(C(F)(F)F)cc(C(F)(F)F)c4)cc3)c(C)nc2cc1OCCN(C)C | 104% | 98.6% | 109 | 101 | 107% | 127% | 102% | 104 | 106% | 115% | 120 | 106% | 106 | 104% | 112% | 106 | 103% | 100% | 103% | 107% |
| CC(C)C[C@H]1C(=O)O[C@H](C(C)C)C(=O)N(C)[C@@H](C(C)C)C(=O)O[C@H](C(C)C)C(=O)N(C)[C@@H](C(C)C)C(=O)O[C@H](C(C)C)C(=O)N1C | 6.64% (active) | 20.5% | 13.3 | 14.7 | 8.47% (active) | -23.2% (active) | 1.72% (active) | 12.6 | 23.3% | -89% (active) | 24.4 | 8.19% (active) | 18 | 8.5% (active) | 19.1% | 20.4 | 5.53% (active) | 22.3% | – | 18.5% |
| Cc1cc(C(=O)Nc2ccc(SC#N)cc2)c(C)o1 | 89.5% | 77.7% | 96.2 | 63.9 | 82.4% | 110% | 49.8% | 82.4 | 88.2% | 106% | 104 | 93.3% | 107 | 92.4% | 66.5% | 66.6 | 92.4% | 98.8% | 111% | 101% |
| O=S(=O)(Nc1cc(Cl)cc(Cl)c1)c1ccc(-c2cnc(C3CC3)o2)cc1 | 42.9% | 43.4% | 49.9 | 43.1 | 18.7% | 64.6% | 33.9% | 43.1 | 50.3% | 14.2% | 22.3 | 14.4% | 60.4 | 47.5% | 8.4% (active) | 66.6 | 17.4% | 13.7% | 75.1% | 19.9% |
